# In PubChem BioAssay AID372 (MTDP, 2006):
# Out of some 100,000 compounds screened, about 770 (0.77%) were called active. Cut-off read from the data, not from the text of the source: active = inhibition above about 50%; inactive = the rest. What follows is part of a selection rich in actives, with near analogues and random picks from the rest.
# Molecular target: Gag-Pol polyprotein (Human immunodeficiency virus type 1 group M subtype B (isolate HXB2)) (UniProt P04585)
# Experiment: RNase H inhibition, HIV 1 Gag Pol polyprotein, FRET biochemical assay, screening (AID 372)
# Conditions: HIV-1 RT RNase H, FRET RNA/DNA substrate fluorescence; at 10 µM; hits give high values
row,SMILES,inhibition
1,CCOC(=O)C1=C(C)N=c2s/c(=C\c3ccc(Br)o3)c(=O)n2C1c1ccc(OC)cc1OC (centres undefined),23% (inactive)
2,Cc1cc2nc(-c3ccc(NC(=O)/C=C/c4ccco4)cc3)oc2cc1C,57% (active)
3,O=C(COc1ccc(Br)cc1)Nc1ncc(S(=O)(=O)c2ccc([N+](=O)[O-])cc2)s1,19% (inactive)
4,CC1=CC(=O)C=C/C1=N\S(=O)(=O)c1ccc(C)cc1,32% (inactive)
5,Cc1sc(NC(=O)c2ccc(-c3ccccc3)cc2)c(C(N)=O)c1C,13% (inactive)
6,CCOc1ccc(C(=O)Nc2ccc([N+](=O)[O-])cc2OC)cc1Cl,14% (inactive)
7,CCOc1ccc(C(=O)NC(=S)Nc2ccc(Cl)cc2)cc1Cl,7% (inactive)
8,O=[N+]([O-])c1ccc(N/N=C/c2ccc(O)c(Br)c2)cc1,50% (active)
9,COc1ccc(C(=O)NC(=S)Nc2ccc3oc(-c4ccccc4Cl)nc3c2)cc1Cl,53% (active)
10,Cc1cc(N2Cc3ccccc3C2)ccc1/C=C1\C(=O)NC(=O)N(Cc2ccco2)C1=O,42% (inactive)
11,N#Cc1ccc(C=Nc2cc(Cl)cc(Cl)c2)cc1,11% (inactive)
12,Cc1nnc(Nc2ccc3c(c2)ncn3C)c2ccccc12,0% (inactive)
13,O=C(/C=C/c1ccccc1)N1CCN(c2ccccc2)CC1,0% (inactive)
14,O=C(NN1CCOCC1)c1ccc(Br)cc1,2% (inactive)
15,COc1ccc(C(=O)NC(=S)Nc2ccc(-c3nc4cc(Cl)ccc4o3)cc2)cc1[N+](=O)[O-],53% (active)
16,CCC1CCc2c(sc(N)c2C#N)C1 (centres undefined),18% (inactive)
17,Nc1ccc(-c2nc3cc(Cl)cc(Cl)c3o2)cc1,22% (inactive)
18,CC(=O)Oc1ccc(-c2cccc(C(=O)OC(C)C)c2)cc1,9% (inactive)
19,COC(=O)C1=C(C)NC(C)=C(C(=O)OC)C1c1cn(-c2ccccc2)nc1-c1ccco1,4% (inactive)
20,N#Cc1c(-c2cccc(Br)c2)c(C#N)c2nc3ccccc3n2c1N,9% (inactive)
21,N#CC1=C(N)Oc2c(ccc3ccccc23)C1c1ccccc1Cl (centres undefined),29% (inactive)
22,COC(=O)c1c(NC(=O)c2ccccc2Br)sc(C)c1C,23% (inactive)
23,Oc1ccc(/C=N/Nc2nncc(-c3ccccc3)n2)cc1,5% (inactive)
24,O=C(Nc1ccc(Cl)cc1)Nc1ccc(-c2ccc(NC(=O)Nc3ccc(Cl)cc3)cc2)cc1,57% (active)
25,O=C1NC(=O)N(c2ccc(Br)cc2)C(=O)/C1=C/c1ccco1,12% (inactive)

row,SMILES,inhibition
1,CC1CCCN(C2=NC(=O)/C(=C\c3cccc(O)c3)S2)C1 (centres undefined),12% (inactive)
2,CCn1c2ccccc2c2ccc(-c3nn(-c4ccccc4)cc3C=O)cc21,11% (inactive)
3,Cc1cc(NC(=O)c2ccc(F)cc2)ccc1NC(=O)c1ccccc1,0% (inactive)
4,CCCCOc1ccc(C(=O)N2CCCc3ccccc32)cc1,13% (inactive)
5,Cc1cc(/C=C2\C(=O)NC(=O)N(c3ccc(Br)cc3)C2=O)c(C)n1-c1cccnc1,2% (inactive)
6,Cc1ccc(C(=O)Nc2ccc(Nc3ccccc3)cc2)cc1[N+](=O)[O-],15% (inactive)
7,CC(c1ccccc1)N1C(=O)/C(=C/c2cccc([N+](=O)[O-])c2)SC1=S (centres undefined),11% (inactive)
8,Cc1ccccc1N1C(=O)c2cccnc2C1=O,22% (inactive)
9,O=C(Cc1ccc(Cl)cc1)Nc1cccc(-c2nc3cc(Cl)cc(Cl)c3o2)c1,2% (inactive)
10,CC1=C(C(=O)OC2CCCCCC2)C(c2ccccc2)NC(=O)N1 (centres undefined),14% (inactive)
11,CC(C)=C1C2CCC1C(C(=O)NCc1ccccc1)C2C(=O)O (centres undefined),0% (inactive)
12,O=C(Cc1ccc(Cl)cc1)Nc1ccc2oc(-c3ccccc3Cl)nc2c1,54% (active)
13,CCOC(=O)c1c(NC(=O)c2ccc3c(c2)OCCO3)sc2c1CCCC2,5% (inactive)
14,COC(=O)C1=C(C)N(c2ccccc2F)C(=O)/C1=C\c1ccccc1F,5% (inactive)
15,COc1ccc(-c2nc3cc(NC(=S)NC(=O)c4ccccc4OC)ccc3o2)cc1Cl,13% (inactive)
16,CC1=C(C(=O)OCCc2ccccc2)C(c2ccc(Cl)c([N+](=O)[O-])c2)C2=C(CCCC2=O)N1 (centres undefined),2% (inactive)
17,COc1cc(/C=N/NC(=O)COc2ccc(Cl)cc2Br)cc(Br)c1O,24% (inactive)
18,O=C(Nc1nnc(-c2cccc([N+](=O)[O-])c2)s1)Nc1ccc(Cl)cc1Cl,43% (inactive)
19,O=C(CCCN1C(=O)/C(=C/c2ccccc2Cl)SC1=S)Nc1cccc(F)c1,14% (inactive)
20,Brc1ccc(-c2nnnn2-c2ccccc2)cc1,12% (inactive)
21,O=C1/C(=C\c2ccc(O)cc2)SC(=S)N1c1ccc(F)cc1,37% (inactive)
22,CCC1CCc2c(sc(NC(=O)c3ccc(Br)o3)c2C(=O)OC)C1 (centres undefined),13% (inactive)
23,O=C(/C=C/c1ccc(-c2ccccc2[N+](=O)[O-])o1)Nc1ccc(-c2nc3ccccc3o2)cc1,45% (inactive)
24,CC(=O)Nc1ccc2nn(-c3ccc(F)cc3)nc2c1,4% (inactive)
25,O=C1NC(=S)S/C1=C/c1ccc(Cl)cc1,10% (inactive)

row,SMILES,inhibition
1,CCOc1ccc(-n2c(O)c(C3=c4cc(Br)ccc4=NC3=O)sc2=S)cc1,9% (inactive)
2,Cc1cc(OC(C)C)c2c(-c3ccccc3)cc(=O)oc2c1,50% (active)
3,O=C1c2ccc3c4c(ccc(c24)C(=O)N1/N=C/c1ccco1)CC3,3% (inactive)
4,Cc1cc(C)nc(SCC(=O)c2ccc(F)cc2)n1,13% (inactive)
5,Cc1ccccc1OCCOC(=O)Nc1ccc(Cl)c(Cl)c1,51% (active)
6,CC1=C(C)/C(=N\S(=O)(=O)c2ccc(C)cc2)C=C(N2CCOCC2)C1=O,19% (inactive)
7,COc1cccc(-c2nc3cc(NC(=O)/C=C\c4ccccc4)ccc3o2)c1,62% (active)
8,CCOC(=O)C1=C(C)N=c2s/c(=C\c3ccc(-c4ccc(C)c([N+](=O)[O-])c4)o3)c(=O)n2C1c1ccc2c(c1)OCO2 (centres undefined),8% (inactive)
9,Cc1ccc(/C=C2\SC(=S)N(CCC(=O)Nc3ccc([N+](=O)[O-])cc3O)C2=O)cc1,52% (active)
10,Cc1cc(OCC(=O)OC(C)C)c2c(-c3ccccc3)cc(=O)oc2c1,20% (inactive)
11,Nc1nc(CN2C(=O)c3ccccc3C2=O)cs1,2% (inactive)
12,COc1ccc(C)cc1NC(=O)C(=O)NCc1ccc(C)cc1,5% (inactive)
13,Cc1ccc(/C=C2/SC(=S)N(CCC(=O)Nc3ccc([N+](=O)[O-])cc3)C2=O)cc1,10% (inactive)
14,COc1ccc(C(=O)NC(=S)Nc2ccc3nn(-c4ccc(F)cc4)nc3c2)cc1[N+](=O)[O-],38% (inactive)
15,Nc1ccc(/C=C2/SC(=S)NC2=O)cc1,4% (inactive)
16,C=CCOc1ccc(/C=C2/C(=O)NC(=O)N(c3ccccc3F)C2=O)cc1,7% (inactive)
17,CC(C)Cc1nnc(NC(=O)c2ccccc2I)s1,0% (inactive)
18,COc1ccccc1C(=S)N1CCOCC1,70% (active)
19,O=C1N=c2ccccc2=C1c1sc(=S)n(-c2ccc(Cl)cc2)c1O,0% (inactive)
20,Cc1ccc(S(=O)(=O)N/N=C/c2ccc(C(=O)O)cc2)cc1,0% (inactive)
21,O=C(NCc1ccccn1)Nc1ccc(Cl)c(Cl)c1,9% (inactive)
22,O=C(/C=C/c1ccc(Cl)cc1)Nc1ccc(-c2nc3ccccc3o2)c(O)c1,20% (inactive)
23,CCN(CC)C(=O)CSc1nc(-c2ccccc2)c(-c2ccccc2)o1,15% (inactive)
24,CCCCC(O)(CCCC)c1ccccc1O,3% (inactive)
25,CCOC(=O)c1c(NC(=O)CSc2nccn2C)sc2c1CCCC2,0% (inactive)

row,SMILES,inhibition
1,COc1ccc(CCC(=O)Nc2sc3c(c2C(N)=O)CCCCCC3)cc1,12% (inactive)
2,CCOC(=O)C(N)CSC1CC(=O)N(c2ccc(Cl)c(Cl)c2)C1=O (centres undefined),7% (inactive)
3,COc1ccc(C(=O)NC(=S)Nc2nc(-c3cccc([N+](=O)[O-])c3)cs2)cc1Cl,54% (active)
4,O=C(Nc1ccc(Cl)cc1)c1cccc(N2C(=O)c3cccnc3C2=O)c1,0% (inactive)
5,COc1ccc(/C=N/c2sc(C)c(C)c2C#N)cc1,12% (inactive)
6,O=C(CSc1nc2ccccc2s1)NNC(=O)NC1CCCCC1,0% (inactive)
7,CCOC(=O)C1=C(C)N(C)C(=O)NC1c1ccc2c(c1)OCO2 (centres undefined),7% (inactive)
8,COc1ccc(CCNC(=O)C(=O)Nc2ccccc2)cc1,11% (inactive)
9,COc1cc(/C=C2\C(=O)N(c3ccc(S(N)(=O)=O)cc3)N=C2C)ccc1OCc1ccccc1,53% (active)
10,COc1cc(NC(=O)c2ccc(Cl)c([N+](=O)[O-])c2)ccc1NC(=O)c1ccco1,5% (inactive)
11,CC1=C(C(=O)Nc2ccccc2)C(c2cccc(Br)c2)NC(=S)N1 (centres undefined),8% (inactive)
12,COC(=O)C1=C(C(=O)OC)SC(=C2C(=S)C(C)(C)N(C(=O)/C=C/c3ccc(OC)cc3)c3ccc(C)cc32)S1,22% (inactive)
13,COc1ccc(C(=O)Nc2ccc(-c3nc4cc(C)ccc4o3)cc2)cc1Br,23% (inactive)
14,CCN(CC)CCOc1c(C)cc(C)cc1Cl,52% (active)
15,CCOc1ccc(C(=O)NCc2cccnc2)cc1Br,0% (inactive)
16,Cc1cc2nn(-c3ccc(Cl)cc3)nc2cc1NC(=O)c1ccc(Cl)cc1Cl,58% (active)
17,N=C1S/C(=C\c2ccc(-c3ccccc3F)o2)C(=O)N1c1ccc2c(c1)OCO2,30% (inactive)
18,CCOC(=O)C1=C(C)N=c2s/c(=C\c3ccc(-c4cc(C)c(C)c([N+](=O)[O-])c4)o3)c(=O)n2C1c1ccc(OC)cc1 (centres undefined),55% (active)
19,COc1ccc(Cl)cc1/C=C1\C(=O)NC(=S)N(c2cccc(Cl)c2Cl)C1=O,8% (inactive)
20,CCOC(=O)C1=C(C)N=c2s/c(=C\c3cc(Br)c(OCc4ccccc4Cl)c(OC)c3)c(=O)n2C1c1ccccc1Cl (centres undefined),0% (inactive)
21,CC1=C(C(=O)Nc2ccc(Br)cc2)C(c2ccccc2)NC(=O)N1 (centres undefined),18% (inactive)
22,CCCCNCCCCOc1ccccc1C(C)(C)C,8% (inactive)
23,Cc1ccc(-c2nc3cc(NC(=S)NC(=O)c4cccs4)ccc3o2)cc1,7% (inactive)
24,O=C1N=c2ccc(Br)cc2=C1c1sc(=O)n(-c2ccc(O)cc2)c1O,41% (inactive)
